# UBC13 inh: blocks human UBC13 polyubiquitin chain formation; P61088; inhibition, % at 20 µM; TR-FRET; actives 0.47% (n = 330,000); in the data active = inhibition above about 45%, passing the limit was not always enough
# MEKK3 PB1 HTS: MEKK3-MEK5 PB1 interaction, increase or decrease. binding response (% of control), % at 10 µM. bead-based flow cytometry, Alexa488-MEK5 binding to MEKK3; actives lie on both sides; 0 = blocked by unlabeled MEK5, 100 = vehicle. actives 1.4% (n = 290,000). Q99759;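 active = binding response more than 3 SD above or below the average of its plate-row segment, actives on both sides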;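 also: Alexa488 bead fluorescence after subtracting the streptavidin-only scavenger bead signal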
# Target sequence (Q99759 whole entry, looked up): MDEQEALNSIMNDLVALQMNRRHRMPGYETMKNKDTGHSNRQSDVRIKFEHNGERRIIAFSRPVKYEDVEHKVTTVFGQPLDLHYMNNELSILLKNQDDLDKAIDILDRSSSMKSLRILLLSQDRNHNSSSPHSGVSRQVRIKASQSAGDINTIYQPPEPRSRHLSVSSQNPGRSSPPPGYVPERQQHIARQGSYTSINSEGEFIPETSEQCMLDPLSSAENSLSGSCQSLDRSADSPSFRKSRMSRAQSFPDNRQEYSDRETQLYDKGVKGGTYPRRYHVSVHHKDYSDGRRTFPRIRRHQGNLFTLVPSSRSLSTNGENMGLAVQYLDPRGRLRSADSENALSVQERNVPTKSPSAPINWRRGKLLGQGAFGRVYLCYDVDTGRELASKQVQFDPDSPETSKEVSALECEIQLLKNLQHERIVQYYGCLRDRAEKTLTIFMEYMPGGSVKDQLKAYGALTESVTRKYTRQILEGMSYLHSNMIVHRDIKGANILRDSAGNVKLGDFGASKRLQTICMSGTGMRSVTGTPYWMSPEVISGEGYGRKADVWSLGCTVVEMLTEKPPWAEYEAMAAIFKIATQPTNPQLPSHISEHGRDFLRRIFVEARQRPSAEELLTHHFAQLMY
# MEKK2wt PB1 HTS: raises or lowers MEK5 binding to wildtype human MEKK2 PB1 domain; Q9Y2U5; bead flow cytometry, Alexa488-MEK5 binding to MEKK2 WT; actives lie on both sides; binding response (% of control), % at 10 µM; actives 1.1% (n = 290,000); in the data active = binding response below about 67% or above about 130%
# MEKK2 mut-MEK5: signal of MEK5 binding to mutant human MEKK2 PB1 domain | AID 1530 | percent response, % at 10 µM | actives 0.35% (n = 290,000) | bead flow cytometry, Alexa488-MEK5 binding to MEKK2 mutant; in the data active = percent response above about 24%, passing the limit was not always enough
# MEKK2wt confirm: raises or lowers MEK5 binding to wildtype human MEKK2, retest. actives 2.4% (n = 5,900). shares compounds with MEKK3 PB1 HTS. binding response (% of control), % at 10 µM. bead flow cytometry, Alexa488-MEK5 binding to MEKK2 WT; actives lie on both sides; in the data active = binding response below about 16% or above about 210%; inactive = in between
# MEKK2mut-MEK5: signal of MEK5 binding to mutant human MEKK2, retest; shares compounds with MEKK3 PB1 HTS; bead flow cytometry, Alexa488-MEK5 binding to MEKK2 mutant; percent response, % at 10 µM; actives 2% (n = 5,900); in the data active = percent response mostly above about 71%, no sharp cut-off; inactive = mostly below about 38%;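 also: higher means compound restores mutant binding toward wildtype level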
# MEKK3 confirm: confirmation of inhibitors of MEK5 binding to human MEKK3 | shares compounds with MEKK3 PB1 HTS | bead flow cytometry, Alexa488-MEK5 binding to MEKK3; hits give low values | AID 1894 | actives 1.8% (n = 5,900) | binding response (% of control), % at 10 µM;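 active = binding response below 72% of control, or above a set upper limit, though filed actives all read lower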;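 also: 100% = DMSO only wells and 0% = binding blocked by excess unlabeled MEK5; lower values mean stronger disruption of MEK5 binding to MEKK3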
# Active calls of the source: *; . = no result given; [ ] = remark or other dose. Hits are enriched below; roughly 2.3% of the tested compounds scored in any of these assays.
SMILES,UBC13 inh,MEKK3 PB1 HTS,MEKK2wt PB1 HTS,MEKK2 mut-MEK5,MEKK2wt confirm,MEKK2mut-MEK5,MEKK3 confirm
CC(=O)OC1(c2ccccc2)CC(C(C)(C)C)CN(C(C)(C)C)C1 (configuration not stated),3,103,105,5,.,.,.
O=c1[nH]c(=S)n(C2CCCCC2)c(O)c1/C=N/N1CCOCC1,-6,103,101,8,.,.,.
CCc1ccc(NP(=O)(Oc2ccccc2F)Oc2ccccc2F)cc1,-5,1.0*[inhibitor],-3.0*[inhibitor],-27,100,-7,102
O=C(Nc1ccc(Cl)cc1)OC1CN2CCC1CC2 (configuration not stated),3,86,93,-8,.,.,.
Cc1ccc(NP(=O)(Oc2ccccc2F)Oc2ccccc2F)cc1,6,101,97,2,.,.,.
COP(=O)(OC)C(O)C(Cl)(Cl)Cl (configuration not stated),1,95,104,-2,.,.,.
COc1cc(N2CCOCC2)ccc1/C=C1\C(=O)NC(=O)N(C2CCCCC2)C1=O,-13,130*,105,-1,96,-1,98
COc1ccccc1-n1c(-c2ccccc2Br)nc2ccccc2c1=O,0,105,100,-1,.,.,.
COc1ccc2c3c([nH]c2c1)C(C)NCC3 (configuration not stated),6,94,1.0*,48,.,.,.
CC1(C)C2SCC(=O)N2CCN1CC(=O)NN (configuration not stated),7,128*,122,25,96,-1,97
O=C(Nc1cccc(Cl)c1)OC1CN2CCC1CC2 (configuration not stated),5,110,147*,27,125,8,98
COc1ccc(CNCCc2cccc(F)c2)c2ccccc12,6,113,151*,16,117,10,103
Cc1ccccc1-n1c(O)c(/C=N/NC(=O)c2ccncc2)c(=O)[nH]c1=O,15,100,103,0,.,.,.
C[C@]12CCC(=O)C=C1CC[C@@H]1[C@@H]2C(=O)C[C@]2(C)C(=O)CC[C@@H]12,-3,107,99,3,.,.,.
Cc1c2ccncc2c(C)c2c1[nH]c1ccccc12,39,72*[inhibitor],201*,28*,195,58,105
CCN(C(=O)COC(=O)C(O)(c1ccccc1)c1ccccc1)c1c(N)n(Cc2ccccc2)c(=O)[nH]c1=O,1,.,.,.,.,.,.
Cc1cccc(N2C(=O)NC(=O)/C(=C\c3ccc4c(c3)CCCN4Cc3ccccc3)C2=O)c1,-28,139*,146*,159*,86,-24,93
COP(=S)(OC)c1c(C)nn(CCC#N)c1NC(=O)c1ccc(Cl)cc1,-8,101,100,-5,.,.,.
Cc1ccccc1N1C(=O)/C(=C/c2ccco2)C(=O)NC1=S,.,82*[inhibitor],80,-17,.,.,.
COc1ccc2[nH]c3c(c2c1)CCNC3C (configuration not stated),8,103,111,6,.,.,.
CC(C)N1CC=C(c2c[nH]c3ccccc23)CC1,-21,103,105,2,.,.,.
c1ccc(CCCN2CCN(CCOC(c3ccccc3)c3ccccc3)CC2)cc1,36,108,162*,8,130,27,103
C1=C(c2c[nH]c3ccccc23)CCNC1,96*,107,173*,99*,122,8,105
COc1cc(OC)c(OC)cc1CNCCc1cccc(F)c1,4,104,103,10,.,.,.
CC1(c2ccccc2)NCCN2C(=O)CSC21 (configuration not stated),-6,102,98,2,.,.,.
CC(NCc1cccc(Cl)c1Cl)C(O)c1ccccc1 (configuration not stated),9,102,43*[inhibitor],5,103,2,104
O=[N+]([O-])NC1=NCN(Cc2ccco2)CN1Cc1ccco1,-3,116,100,0,.,.,.
CC(NCc1ccc(Cl)cc1Cl)C(O)c1ccccc1 (configuration not stated),10,97,101,-1,.,.,.

# Screening results as filed in PubChem BioAssay.
